# Results: PubChem BioAssay (Tox21)
# Several values for one entry are separate records, joined by “and”; a condition that tells them apart may be missing. Equal values may be shown once. Records with an inconclusive call do not appear. Entries that show only a call come without a potency. A structure can be active in one record and inactive in another. Activity calls are given as the source filed them. Unless noted, calls come from the whole dose curve; as a rule, active = well fitted curve in the direction sought with a large enough effect in the repeat runs; inconclusive = weak or mixed curves; inactive = no such curve, though single readings can be large; an effect the other way counts as inactive or inconclusive.
# Tests used:
# [1] = qHTS assay to identify small molecule antagonists of the constitutive androstane receptor (CAR) signaling pathway - cell viability counter screen (AID 1224837); note: nearly all actives have a fitted effect of over 45% in size
# How it was run: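 Read-out: CellTiter-Fluor fluorescence after 23 hr at 37 C/5% CO2. Cells: HepG2 double-stable for hCAR and CYP2B6-2.2kb. Compounds tested at 15 concentrations in the presence of CITCO, final concentration 50 nM.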
# [2] = target: Nuclear receptor subfamily 1 group I member 3 (Homo sapiens) (UniProt Q14994); experiment: qHTS assay to identify small molecule antagonists of the constitutive androstane receptor (CAR) signaling pathway (AID 1224838);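 note: HepG2 cells stably expressing hCAR with CYP2B6 luciferase reporter stimulated by CITCO; nearly all actives have a fitted effect of over 40% in size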
# Sequence of Nuclear receptor subfamily 1 group I member 3 (Homo sapiens) (Q14994 whole entry, looked up): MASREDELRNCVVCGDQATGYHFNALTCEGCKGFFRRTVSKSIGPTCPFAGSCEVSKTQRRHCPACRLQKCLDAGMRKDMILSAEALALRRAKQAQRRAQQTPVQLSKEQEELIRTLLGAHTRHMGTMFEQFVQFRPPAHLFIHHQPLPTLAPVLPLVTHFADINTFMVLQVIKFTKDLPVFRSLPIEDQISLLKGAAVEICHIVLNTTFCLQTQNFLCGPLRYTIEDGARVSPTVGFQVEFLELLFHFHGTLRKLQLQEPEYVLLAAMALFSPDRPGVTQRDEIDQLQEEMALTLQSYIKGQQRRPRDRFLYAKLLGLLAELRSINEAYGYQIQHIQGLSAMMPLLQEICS
# How it was run: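 Read-out: ONE-Glo luciferase luminescence after 30 min at room temperature. HepG2-CYP2B6-hCAR double-stable cells, compounds in 15-point titration plus 50 nM CITCO final, 24 h at 37 C/5% CO2.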
# [3] = target: Nuclear receptor subfamily 1 group I member 3 (Homo sapiens) (UniProt Q14994); experiment: qHTS assay to identify small molecule agonists of the constitutive androstane receptor (CAR) signaling pathway (AID 1224839); note: nearly all actives have a fitted effect of over 15% in size; note: potency is the fitted concentration of half-maximal effect;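 for activation: HepG2 cells stably carrying human CAR and a CYP2B6 luciferase reporter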
# How it was run: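 Luminescence read-out (ONE-Glo, 30 min, room temperature) from double-stable HepG2-CYP2B6-hCAR cells exposed 24 h to 15-point compound series in presence of 0.75 uM PK11195 final.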
# [4] = qHTS assay to identify small molecule antagonists of the estrogen related receptor signaling pathway with the pleiotropic PPARgamma coactivator (PGC) from Tox21 10K library - cell viability counter screen (AID 1224840; active = well fitted cell-killing curve with a large enough effect in the repeat runs, not every such curve was filed as active; note: nearly all actives have a fitted effect of over 40% in size; note: potency is the fitted concentration of half-maximal effect)
# How it was run: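 Fluorescence read-out of CellTiter-Fluor viability reagent, added after cells had been exposed to compound in DMSO for 17.5 h at 37 C; 30 min development at 37 C/5% CO2. Cells: PGC/ERR line, 2,000/well.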
# [5] = target: Thyrotropin receptor (Homo sapiens) (UniProt P16473); experiment: qHTS assay to identify small molecule agonists of the thyroid stimulating hormone receptor (TSHR) signaling pathway (AID 1224843; calls by dose curve; note: nearly all actives have a fitted effect of over 45% in size)
# Sequence of Thyrotropin receptor (Homo sapiens) (P16473 whole entry, looked up): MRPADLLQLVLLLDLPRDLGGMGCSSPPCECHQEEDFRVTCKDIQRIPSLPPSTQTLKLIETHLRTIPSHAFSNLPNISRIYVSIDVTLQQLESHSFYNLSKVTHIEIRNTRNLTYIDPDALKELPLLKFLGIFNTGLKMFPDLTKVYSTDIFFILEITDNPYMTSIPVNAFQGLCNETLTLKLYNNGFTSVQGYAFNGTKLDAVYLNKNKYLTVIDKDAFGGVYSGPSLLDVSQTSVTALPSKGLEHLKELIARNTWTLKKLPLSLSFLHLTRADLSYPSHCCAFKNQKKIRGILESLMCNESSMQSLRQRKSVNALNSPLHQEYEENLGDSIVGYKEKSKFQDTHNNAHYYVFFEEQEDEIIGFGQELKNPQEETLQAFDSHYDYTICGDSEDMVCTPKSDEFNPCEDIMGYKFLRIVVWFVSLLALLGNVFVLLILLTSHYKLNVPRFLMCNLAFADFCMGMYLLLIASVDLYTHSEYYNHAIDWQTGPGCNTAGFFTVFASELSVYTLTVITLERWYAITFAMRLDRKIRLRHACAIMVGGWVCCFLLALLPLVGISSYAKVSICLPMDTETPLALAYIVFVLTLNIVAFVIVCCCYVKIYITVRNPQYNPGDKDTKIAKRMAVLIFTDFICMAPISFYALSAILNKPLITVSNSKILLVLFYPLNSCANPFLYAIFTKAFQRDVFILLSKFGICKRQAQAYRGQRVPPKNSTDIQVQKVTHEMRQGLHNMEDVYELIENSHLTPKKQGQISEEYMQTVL
# How it was run: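 Agonist-mode screen: TSHR HEK293 cells received test chemicals for half an hour at room temperature, then HTRF cAMP detection reagents for one hour prior to fluorescence measurement. Each chemical ran as a 15-concentration series, triplicated.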
# [6] = qHTS assay to identify small molecule agonists of the hypoxia (HIF-1) signaling pathway - cell viability counter screen (AID 1224844; calls by dose curve; note: nearly all actives have a fitted effect of over 50% in size)
# How it was run: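 CellTiter-Glo luminescence read-out, 30 min RT, taken in the same wells as the beta-lactamase HRE reporter assay; HRE-bla ME-180 cells, 0.5% dialyzed FBS, 17 hr compound treatment at 37C, 5% CO2.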
# [7] = qHTS assay to identify small molecule agonists of H2AX (AID 1224845; active = well fitted activation curve with a large enough effect in the signal ratio in the repeat runs, not every such curve was filed as active; the % refers to the signal ratio)
# How it was run: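 Wild-type CHO-K1 cells, plated overnight, exposed 3hr at 37C to 15 concentrations (0.76% DMSO final). Lysed, then HTRF anti-pH2AX (S139) cryptate and anti-H2AX-d2 antibodies, 24 hr room temperature; 665/620 nm emission read.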
# [8] = qHTS assay to identify small molecule agonists of the hypoxia (HIF-1) signaling pathway (AID 1224846; active = well fitted activation curve with a large enough effect in the signal ratio in the repeat runs, not every such curve was filed as active; the % refers to the signal ratio)
# How it was run: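 Beta-lactamase FRET read-out (CCF4-AM substrate) from ME-180 cells carrying an HRE-driven bla reporter, after 17 hrs compound exposure at 37C/5% CO2. Cells were seeded at 2,000 per well in 0.5% dialyzed FBS medium and preincubated 5 hrs.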
# [9] = qHTS assay to identify small molecule agonists of H2AX - cell viability counter screen (AID 1224847; calls by dose curve; note: nearly all actives have a fitted effect of over 30% in size; note: potency is the fitted concentration of half-maximal effect)
# How it was run: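 CHO-K1 wt, 1000 cells/well, o/n 37C; cpds 15 conc, 3 h 37C, 0.76% DMSO; CellTiter-Glo, 30 min RT, luminescence.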
# [10] = qHTS RealTime-Glo MT Cell Viability Assay in HepG2 cells - 24 hour (AID 1224867); note: nearly all actives have a fitted effect of over 50% in size
# How it was run: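 qHTS, HepG2, 600 cells/well, RealTime-Glo (NanoLuc + prosubstrate) added with cells; 5 h preincubation; DMSO compound addition; 37 C; luminescence at 0/8/16/24/32/40 h.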
# [11] = qHTS RealTime-Glo MT Cell Viability Assay in HEK293 cells - 32 hour (AID 1224868); note: nearly all actives have a fitted effect of over 50% in size; note: potency is the fitted concentration of half-maximal effect
# How it was run: (§1)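 Assay medium contained NanoLuc luciferase plus cell-permeant prosubstrate, added with HEK293 cells at 600 cells/well. After 5 h at 37 C/5% CO2 compounds were added; plates stayed at 37 C for 40 h with serial luminescence reads.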
# [12] = A CellTox Green Cytotoxicity Assay to monitor cytotoxicity in HEK293 cells - 0 hour (AID 1224869); note: nearly all actives have a fitted effect of over 50% in size
# How it was run: (§2)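 Read-out: fluorescence of a cell-impermeant cyanine dye staining DNA of dead cells, proportional to cytotoxicity. HEK293, 600 cells/well with reagent, compound (23 nL DMSO) added after 5 h; reads at 0, 8, 16, 24, 32, 40 h.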
# [13] = qHTS RealTime-Glo MT Cell Viability Assay in HepG2 cells - 40 hour (AID 1224870); note: nearly all actives have a fitted effect of over 50% in size
# How it was run: (§3)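 HepG2 cells (600/well) mixed with RealTime-Glo MT reagent, settled 5 h at 37 C/5% CO2 before compound addition. Nonlytic NanoLuc luminescence from viable-cell prosubstrate reduction read repeatedly during 40 h treatment at 37 C.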
# [14] = A CellTox Green Cytotoxicity Assay to monitor cytotoxicity in HEK293 cells - 40 hour (AID 1224871); note: nearly all actives have a fitted effect of over 45% in size
# How it was run: as §2
# [15] = qHTS RealTime-Glo MT Cell Viability Assay in HEK293 cells - 16 hour (AID 1224872); note: nearly all actives have a fitted effect of over 50% in size; note: potency is the fitted concentration of half-maximal effect
# How it was run: as §1
# [16] = qHTS RealTime-Glo MT Cell Viability Assay in HepG2 cells - 8 hour (AID 1224873); note: nearly all actives have a fitted effect of over 55% in size
# How it was run: as §3
# [17] = A CellTox Green Cytotoxicity Assay to monitor cytotoxicity in HEK293 cells - 24 hour (AID 1224875); note: nearly all actives have a fitted effect of over 45% in size
# How it was run: as §2
# [18] = A CellTox Green Cytotoxicity Assay to monitor cytotoxicity in HepG2 cells - 16 hour (AID 1224876); note: nearly all actives have a fitted effect of over 45% in size; note: potency is the fitted concentration of half-maximal effect
# How it was run: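 HepG2, 600 cells/well premixed w/ CellTox Green; 5 h settle, 37 C/5% CO2; pintool cpd add (DMSO); 37 C, 40 h; fluorescence read at 0, 8, 16, 24, 32, 40 h.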
# [19] = qHTS assay to identify small molecule agonists of the estrogen related receptor (ERR) signaling pathway from Tox21 library (AID 1224849; calls by dose curve; note: nearly all actives have a fitted effect of over 15% in size); conditions: ERR reporter cell line, ONE-Glo luciferase, 18 h
# How it was run: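 Luminescence readout (ONE-Glo, 30 min RT) after 18 h compound exposure at 37 C of NTP-supplied ERR reporter cells; cells were plated 6 h before compound addition by pin tool.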
# [20] = qHTS RealTime-Glo MT Cell Viability Assay in HEK293 cells - 40 hour (AID 1224874); conditions: RealTime-Glo luminescence; max response: stronger effect = lower value; note: nearly all actives have a fitted effect of over 50% in size
# How it was run: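 Luminescence readout at each listed time point; HEK293, 600 cells/well, RealTime-Glo MT reagent added with cells; compounds pinned (23 nL in DMSO) after 5 h at 37 C; continuous culture at 37 C.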
structure (smiles),measurement,setting,value
CCOC(=O)NNc1nncc2ccccc12,Potency,[1],inactive
same,Potency,[2],inactive
same,Potency,[3],inactive
same,Potency,[4],inactive
same,Potency,[5],inactive
same,Potency,[6],inactive
same,Potency,[7],inactive
same,outcome,[8],inactive
same,Potency,[9],inactive
same,outcome,[10],inactive
same,Potency,[11],inactive
same,outcome,[12],inactive
same,outcome,[13],inactive
same,Potency,[14],inactive
same,Potency,[15],inactive
same,outcome,[16],inactive
same,Potency,[17],inactive
same,Potency,[18],inactive
CC[C@H](C)C(=O)O[C@H]1C[C@@H](C)C=C2C=C[C@H](C)[C@H](CC[C@@H]3C[C@@H](O)CC(=O)O3)[C@H]21,Potency,[1],inactive
same,Potency,[2],inactive
same,Potency,[3],inactive
same,Potency,[4],69.6 µM (active) and inactive
same,Potency,[5],inactive
same,Potency,[6],inactive
same,Potency,[7],inactive
same,outcome,[8],inactive
same,Potency,[9],115 µM (active) and inactive
same,"activity change, positive = activation",[19]; at 42.5 µM (top of the series),14.3% (active)
same,"activity change, positive = activation",[19]; at 92.4 µM (top of the series),-46.9% (active) and 27.5% (active)
same,outcome,[10],inactive
same,Potency,[11],inactive
same,outcome,[12],inactive
same,outcome,[13],inactive
same,Potency,[14],inactive
same,Potency,[15],inactive
same,outcome,[16],inactive
same,Potency,[17],inactive
same,Potency,[18],49.6 µM (active) and inactive and 16.9 µM (active)
COc1ccc(NC(C)=O)cc1N,Potency,[1],inactive
same,Potency,[2],inactive
same,Potency,[3],inactive
same,Potency,[4],inactive
same,Potency,[5],inactive
same,Potency,[6],inactive
same,Potency,[7],inactive
same,outcome,[8],inactive
same,Potency,[9],inactive
same,outcome,[10],inactive
same,Potency,[11],inactive
same,outcome,[12],inactive
same,outcome,[13],inactive
same,Potency,[14],inactive
same,Potency,[15],inactive
same,max response,[20],6.82% (inactive) and 6.45% (inactive)
same,Potency,[17],inactive
same,Potency,[18],inactive and 21.9 µM (active)
O=c1[nH]c(=O)n([C@H]2C[C@H](O)[C@@H](CO)O2)cc1Br,Potency,[1],inactive
same,Potency,[2],inactive
same,Potency,[3],7.81 µM (active) and 10.6 µM (active)
same,Potency,[4],inactive
same,Potency,[5],inactive
same,Potency,[6],inactive
same,Potency,[7],inactive
same,Potency,[9],inactive
same,outcome,[10],inactive
same,Potency,[11],inactive
same,outcome,[12],inactive
same,outcome,[13],inactive
same,Potency,[14],inactive
same,Potency,[15],inactive
same,outcome,[16],inactive
same,Potency,[17],inactive
same,Potency,[18],inactive
CCCCC(CC)COC(=O)CCCCC(=O)OCC(CC)CCCC (stereo not given),Potency,[1],inactive
same,Potency,[2],inactive
same,Potency,[3],inactive
same,Potency,[4],inactive
same,Potency,[5],inactive
same,Potency,[6],inactive
same,Potency,[7],inactive
same,outcome,[8],inactive
same,Potency,[9],inactive
same,outcome,[10],inactive
same,Potency,[11],inactive
same,outcome,[12],inactive
same,outcome,[13],inactive
same,Potency,[14],inactive
same,Potency,[15],inactive
same,outcome,[16],inactive
same,Potency,[17],inactive
same,Potency,[18],inactive
COCCCOc1ccnc(CS(=O)c2nc3ccccc3[nH]2)c1C (stereo not given),Potency,[1],inactive
same,Potency,[2],inactive
same,Potency,[3],6.83 µM (active)
same,Potency,[4],inactive
same,Potency,[5],inactive
same,Potency,[6],inactive
same,Potency,[7],inactive
same,outcome,[8],inactive
same,Potency,[9],inactive
same,"activity change, positive = activation",[19]; at 92.4 µM (top of the series),-25.6% (inactive)
same,outcome,[10],inactive
same,Potency,[11],9.74 µM (active) and inactive
same,outcome,[12],inactive
same,outcome,[13],inactive
same,Potency,[14],inactive
same,Potency,[15],10.9 µM (active) and inactive
same,outcome,[16],inactive
same,Potency,[17],inactive
same,Potency,[18],inactive
